Screening results (PubChem)
HT1080NT lethal: qHTS for induction of synthetic lethality in tumor cells producing 2HG: qHTS for the HT-1080-NT fibrosarcoma cell line. HT-1080-NT fibrosarcoma viability, CellTiter-Glo ATP luminescence, 48 h. 1.6% of 360,000 active. Potency, µM (top dose mostly 46.1 µM), for the others: at the top dose activity, negative = less viability, most hits filed as cytotoxic;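 further: NT is the 2HG producing partner of a matched IDH1 knockdown line; potency means the concentration at half of the fitted maximal effect; 0% = DMSO-treated cells and -100% = media-only wells without cells; nearly all actives have a fitted effect of over 55% in size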
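Viability by CellTiter-Glo luminescence after 48 h compound exposure at 37C of HT-1080-NT cells (750/well, RPMI, 5% FBS). % activity scaled between DMSO wells and medium-only wells, then curve-fitted and categorized by curve class.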
TDP1 cell CPT: qHTS for Inhibitors of human tyrosyl-DNA phosphodiesterase 1 (TDP1): qHTS in cells in presence of CPT. chicken DT40 Tdp1-/-;hTDP1 cells + 20 nM CPT, ATP luminescence, 48 h. Potency, µM (doses to about 46.2 µM), inactives show at the top dose activity change, negative = growth inhibition, most hits filed as inhibitors. 12% of 420,000 active. AID 686979, 2013; further: potency means the concentration at half of the fitted maximal effect; nearly all actives have a fitted effect of over 55% in size
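Cell growth measured by CellTiter-Glo luminescence after a minimum 48 h, 37 C compound exposure with 20 nM CPT in Tdp1-knockout DT40 cells stably expressing hTDP1, seeded 400/well; qHTS titration format.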
IL1B secr inh: qHTS for Inhibitors of Inflammasome Signaling: IL-1-beta AlphaLISA Primary Screen; THP-1 LPS/ATP IL-1B secretion, AlphaLISA, 16 h; stronger effect = lower value; activity change, % at 57.5 µM; 4.7% of 360,000 active; in the data active means activity change below about -50%; inconclusive means mostly about -30% to -49%
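THP-1 cells pretreated 1 hr with compounds (up to 57.5 uM final), then stimulated with LPS (250 ng/mL final) plus ATP (1.25 mM final); secreted IL-1B measured by AlphaLISA after 16 hr, decreased signal indicating inhibition.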
HT1080 IDH1KD tx: qHTS for induction of synthetic lethality in tumor cells producing 2HG: qHTS for the HT-1080-IDH1KD cell line; HT-1080 IDH1 knockdown viability, ATP luminescence, 48 h; Potency, µM (series often up to 46.1 µM), for inactives: top-dose activity, negative = toxicity, usual class: cytotoxic; 2% of 360,000 active; AID 686971, 2013;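 further: potency means the concentration at half of the fitted maximal effect; 0% = DMSO wells and -100% = cell-free medium wells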
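Knockdown cells (IDH1KD HT-1080) received compounds 2 h after plating at 750 cells/well and were kept 48 h at 37 °C in 5% FBS RPMI. A CellTiter-Glo luminescence read gave % activity for curve fitting.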
DT40 TDP1 no CPT: qHTS for Inhibitors of human tyrosyl-DNA phosphodiesterase 1 (TDP1): qHTS in cells in absence of CPT; DT40 Tdp1-/- hTDP1 cells, no CPT, ATP luminescence, 48 h; Potency, µM (series often up to 46.2 µM), for the others: at the highest dose activity change, negative = growth inhibition, hits mostly inhibitors; 15% of 420,000 active; further: potency means the concentration at half of the fitted maximal effect; nearly all actives have a fitted effect of over 55% in size
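Growth of hTDP1-complemented DT40 Tdp1-knockout cells is measured by ATP luminescence after at least 48 hr compound exposure at 37 °C, with DMSO substituting for the 20 nM CPT used in the parallel screen.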
ALOX12 inh: Primary qHTS assay for inhibitors of human arachidonate 12S-lipoxygenase (ALOX12): Round 2. Polyunsaturated fatty acid lipoxygenase ALOX12 (Homo sapiens), P18054. Potency, µM (series often up to 108 µM), without a hit: at the highest dose activity change, negative = inhibition, hits mostly inhibitors. 1.1% of 580,000 active. purified 12hLO, xylenol orange hydroperoxide absorbance. AID 1671190, 2021; further: potency means the concentration at half of the fitted maximal effect
Target sequence (P18054 whole entry, looked up): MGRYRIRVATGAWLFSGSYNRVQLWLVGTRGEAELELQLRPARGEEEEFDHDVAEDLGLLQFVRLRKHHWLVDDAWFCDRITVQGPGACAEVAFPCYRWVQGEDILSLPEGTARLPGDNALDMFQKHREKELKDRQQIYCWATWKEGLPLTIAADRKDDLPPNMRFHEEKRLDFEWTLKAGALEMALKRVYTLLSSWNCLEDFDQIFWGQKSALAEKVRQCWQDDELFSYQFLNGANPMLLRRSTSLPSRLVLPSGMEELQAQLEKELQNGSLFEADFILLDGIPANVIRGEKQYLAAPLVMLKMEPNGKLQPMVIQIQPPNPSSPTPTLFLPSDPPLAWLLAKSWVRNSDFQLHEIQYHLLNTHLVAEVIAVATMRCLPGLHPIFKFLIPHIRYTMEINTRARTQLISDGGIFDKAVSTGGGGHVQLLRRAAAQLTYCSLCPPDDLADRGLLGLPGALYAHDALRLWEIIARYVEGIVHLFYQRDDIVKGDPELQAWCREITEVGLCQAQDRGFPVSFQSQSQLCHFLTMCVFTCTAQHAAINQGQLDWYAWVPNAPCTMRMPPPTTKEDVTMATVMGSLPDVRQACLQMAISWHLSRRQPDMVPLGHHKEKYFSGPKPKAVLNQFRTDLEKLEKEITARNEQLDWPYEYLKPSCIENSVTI
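Hydroperoxide product was detected by ferrous iron/xylenol orange as the 573 to 405 nm absorbance ratio. Arachidonic acid at 40 uM (final) was turned over for 30 min at room temperature by 150 nM human 12hLO, pH 7.0 Hepes buffer, after 15 min compound preincubation.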
* marks the source's active call; other numbers are inactive results; ? = inconclusive; · = not tested or not shown; ! = not confirmed by another sample; [ ] = remark or other dose. Only a selection was taken, and hits are over-represented in it overall. Unless noted, the call rests on the fitted dose curve; in most records, active means well fitted curve in the direction sought with a large enough effect; inconclusive means small, poorly fitted or top-dose-only effect, or another doubt; inactive means no such curve, though single readings can be large; an effect the other way counts as inactive or inconclusive. Unless noted, on the % scale 0 is the no-effect control and ±100 the full control effect.

SMILES	HT1080NT lethal	TDP1 cell CPT	IL1B secr inh	HT1080 IDH1KD tx	DT40 TDP1 no CPT	ALOX12 inh
Cc1cc(C(=O)N[C@@H]2C[C@H](Cn3cc(C4CC4)nn3)[C@@H](O)[C@H]2O)no1	·	·	·	·	·	81.9%[176 µM]
Nc1[nH]c(C(=O)c2ccccc2)c(-c2ccccc2C(F)(F)F)c1C(=O)c1c[nH]c2ccccc12	·	·	·	·	·	-3.5%
CC(C)(C)C1COc2ccccc2N1C(=O)c1cccc(Cl)c1 (stereo unspecified)	24.2%	?	7.6	16.7%	23.1µM*	-5.9%
CN(CCOC(=O)/C=C/c1ccccc1)C(C)(C)C	14.1%	3.1%	-2.9	13.9%	1.8%	-5.2%
CC(=O)N(Cc1cccnc1)c1nc2cc(C)cc(C)c2s1	·	?	·	·	?	-25.7%
O=C1c2ccccc2C(Nc2ccc(S(=O)(=O)N3CCCCC3)cc2)N1c1ccccn1 (stereo unspecified)	1.6%	?	?	-0.9%	20.6µM*	35.0%
CCOC(=O)COc1c(Br)cc(/C=C2\SC(=O)N(CC(=O)N3CCCC3)C2=O)cc1OC	9.5%	-22.6%	-51.2*	8.8%	-23.0%	14.0%
CCc1ccccc1-n1c(SCC(=O)Nc2ccc(C)cc2)nc2n[nH]c(C)c2c1=N	·	7.31µM*	·	·	5.17µM*	-7.0%
CCOC(=O)Cn1c(=O)n(Cc2ccco2)c(=O)c2ccc(C(=O)NCCc3ccccc3)cc21	-4.6%	18.4µM*	1.1	-4.3%	23.1µM*	-0.6%
COc1ccc(-c2nc(S(=O)(=O)c3ccc(C)cc3)c(NCc3ccccc3)o2)cc1	·	?	·	·	16.4µM*	?
COCCCNC(=O)CCN(CCC(C)C)C(=O)c1ccoc1	·	·	·	·	·	0.9%
Cc1ccc(C(C)C)c(OCC(=O)Nc2sc3c(c2C#N)CC(C)(C)NC3(C)C)c1	-15.2%	?	-12.4	-16.3%	20.6µM*	·
O=c1c2sc3ccccc3c2n(Cc2ccc(F)cc2)c(=O)n1Cc1ccccc1	·	-9.2%	·	·	-3.0%	-2.1%
COc1ccc2ccc(OCc3nc(C(=O)NC(C)c4n[nH]c(C)n4)co3)cc2c1 (stereo unspecified)	·	·	·	·	·	77.9%
COc1cccc(NC(=O)N(CCCN2CCOCC2)C(C)c2cc3ccccc3o2)c1 (stereo unspecified)	15.8µM*	?	-4.3	-12.4%	?	-4.0%
COC(=O)c1[nH]c(=O)c2ccccc2c1OCc1ccccc1	0.1%	-15.2%	16.2	-2.0%	-16.7%	?
CC(=O)N(C)c1ccc(NC(=S)Nc2cccc3ccccc23)cc1	-6.9%	23.1µM*	12.6	-7.9%	?	-16.1%
COc1ccc(S(=O)(=O)Nc2ccc(C)cc2)cc1OC	5.9%	-6.6%	18.4	0.3%	-13.3%	-11.6%
CC(=O)Nc1cc(NC(C)=O)cc(-c2nc3ccccc3[nH]2)c1	23.1%	8.2µM*!	12.8	21.5%	5.8µM*!	184.3%
CCC1CCCCN1Cc1c(O)ccc2c(=O)c(-c3ccccc3)coc12 (stereo unspecified)	?	7.31µM*	2.6	?	10.3µM*	-62.0%
Oc1cccc2ccc(/C=C/c3c(F)cccc3Cl)nc12	-11.4%	?	16.6	?	?	-21.8%
O=C1CN(C(=O)c2ccccc2[N+](=O)[O-])C(c2ccccc2)c2cc(Br)ccc2N1 (stereo unspecified)	-12.7%	20.6µM*	25.2	-8.5%	?	0.0%
COc1ccc(CN2CC3(C2)C(=O)N(Cc2ccc(C)o2)C(=O)[C@@H]2C[C@@H](O)CN23)c2ccccc12	·	·	·	·	·	-1.9%
CNC(=O)/C(C#N)=C/c1cccc(Oc2ccccc2)c1	-18.2%	25.9µM*	-101.7*	?	23.1µM*	?
COc1ccc(-c2nc(-c3cccc(C)c3)nc(N3CCN(C)CC3)c2C#N)cc1	0.1%	14.6µM*	-20.2	-0.3%	16.4µM*	?
SMILES	HT1080NT lethal	TDP1 cell CPT	IL1B secr inh	HT1080 IDH1KD tx	DT40 TDP1 no CPT	ALOX12 inh
O=C(NCC1CCCCC1)C1CCN(C(=O)c2ncn3c2COC(c2ccc(Cl)cc2)C3)CC1 (stereo unspecified)	·	·	·	·	·	23.0%
Oc1ccccc1/C=N/NC(=S)NC1CC2C=CC1C2 (stereo unspecified)	?	1.84µM*	-100.0*	?	1.64µM*	?
CCOc1ccccc1NC(=O)CSc1cn(CC(=O)N2CCCCCC2)c2ccccc12	·	?	·	·	25.9µM*	-17.7%
COc1ccc(OC)c(C(c2nnnn2Cc2ccco2)N2CCN(C)CC2)c1 (stereo unspecified)	-6.1%	-3.2%	-11.1	0.7%	-0.5%	-16.6%
Cc1cn2nnc(C(=O)NC3CCCCC3)c2c(=O)[nH]1	·	·	·	·	·	-6.9%
Cc1ccc(NC(=S)Nc2cccc3ccccc23)cc1F	-16.1%	?	7.5	-11.2%	-28.2%	39.8µM*
Cc1ccnc2c1ccc1cccnc12	?	1.03µM*	-85.6*	?	0.581µM*	-11.8%
COc1cccc(/C=N/Nc2snc(SC)c2C#N)c1O	?	2.91µM*	?	?	2.59µM*	-13.4%
O=C(Nc1ccc(F)cc1)N[C@H]1[C@H](O)[C@@H](Oc2ccccc2)[C@@H]2OC[C@H]1O2	·	·	·	·	·	-6.5%[176 µM]
CC(C)CNC(=O)N1CC(Oc2ccc(-c3nc(-c4ccccc4)no3)cc2)C1	·	·	·	·	·	10.0%
O=C(CNC(=O)c1ccccc1F)Nc1ccc(Cl)c(S(=O)(=O)N2CCCCC2)c1	·	·	·	·	·	-0.1%
CS(=O)(=O)c1cc(C(=O)O)cc(NCc2ccccc2)c1Oc1ccccc1	8.1%	-19.4%	9.3	5.3%	?	6.5%
O=C1C2C3c4ccccc4C(c4ccccc43)C2C(=O)N1Cc1ccco1 (stereo unspecified)	2.9%	?	0.0	2.8%	?	5.5%
CN(C)CCNC(=O)C1Cc2c(-c3ccccc3Oc3ccccc3)ccnc2O1 (stereo unspecified)	?	29.1µM*	-21.6	23.1µM*	18.4µM*	-10.7%
C=CCNc1nc2c(c(=O)n(C)c(=O)n2C)n1Cc1ccc(F)cc1	-16.1%	2.31µM*	53.0	-14.6%	6.51µM*	14.7%
CN1CCN(c2ccc(NC(=S)NC(=O)/C=C/c3ccco3)cc2)CC1	?	?	-95.6*	?	20.6µM*	?
CCc1ccc(C(C)NC(=O)CN(C)c2ncnc3nc[nH]c23)cc1 (stereo unspecified)	·	·	·	·	·	-5.4%
O=C(Nc1cccc(C(F)(F)F)c1)c1ccc2c(c1)nnn2C1CCCC1	·	?	·	·	8.2µM*	9.4%
